Experimental data as given in PubChem BioAssay AID1566 (Sanford-Burnham Center for Chemical Genomics, 2009).
In all, about 290,000 compounds went through this assay and about 1,800 (0.62%) were called active. Rule as the data show it: active = inhibition above about 50%; inactive = the rest. The list comes from a sample in which actives are over-represented; it also holds similar structures and randomly drawn compounds.

Assay: NOD2 signaling inhibitors, cell-based, luminescence, uHTS, HEK293 (AID 1566)
Settings: HEK293 NOD2/NF-kB luciferase reporter, at 4 µM, active compounds read high
With `CC(=O)O/N=C/c1c(Cl)n(C)c2ccccc12` the inhibition was -6.2% (inactive).
In the case of `O=C(Nc1nc2cc3c(cc2s1)OCCO3)c1cccc(N2C(=O)CCC2=O)c1`, the inhibition is reported as -37.4% (inactive).
In the case of `CN(Cc1ccccc1)c1ncnc2ccc(Br)cc12`, the inhibition is reported as 20.7% (inactive).
With `O=C(OC1CCCCC1)c1ccc(NC(=O)c2ccco2)cc1` the inhibition was -39.4% (inactive).
For `COc1ccccc1CNC(=O)C1CC(c2c(Cl)cccc2Cl)=NO1` (stereo unspecified), the inhibition was 8.6% (inactive).
With `Cc1nc2ccc(NC(=O)c3ccc(S(=O)(=O)N(C)c4ccccc4)cc3)cc2s1` the inhibition was 35.2% (inactive).
For `CCOC(=O)c1ccc(CC(=O)c2ccc(O)c(O)c2O)o1`, the inhibition was 8.3% (inactive).
In the case of `CCN(CC)c1ccc2cc(C(C)=O)c(=O)oc2c1`, the inhibition is reported as -9.9% (inactive).
With `CC(=O)c1cccc(NC(=O)C2C3CCC(C3)C2C(=O)O)c1` (stereo unspecified) the inhibition was 4.1% (inactive).
With `CCOc1ccc(C(=O)N/N=C(\c2ccccc2)c2ccccn2)cc1` the inhibition was -82% (inactive).
For `Cc1cc(C(=O)COC(=O)c2ccc(O)cc2)c(C)n1CC1CCCO1` (stereo unspecified), the inhibition was -113% (inactive).
For `Oc1ccc(Br)cc1CNc1ccccn1`, the inhibition was -10.8% (inactive).
In the case of `COc1ccccc1N1CCN(C(=O)c2cc(C(=O)N3CCN(c4ccccc4OC)CC3)cc([N+](=O)[O-])c2)CC1`, the inhibition is reported as 3.5% (inactive).
For `CCOC(=O)CSc1nc(Nc2ccc3c(c2)OCO3)c2ccccc2n1`, the inhibition was 85.7% (active).
For `CC(=O)Nc1cccc(NC(=O)CSc2nnc(NC(=O)C3CC3)s2)c1`, the inhibition was 2.1% (inactive).
With `COc1ccc(CC(=O)Nc2cccnc2)cc1` the inhibition was -3% (inactive).
With `Cc1cccc(NC(=O)Cn2c(O)c(N=NC(N)=S)c3ccccc32)c1` the inhibition was -8.5% (inactive).
For `C=CCc1cccc2cc(C(=O)Nc3cccc(C(=O)O)c3)c(=O)oc12`, the inhibition was -0.7% (inactive).
In the case of `CCN(CC)c1ncnc2ccc(Br)cc12`, the inhibition is reported as 65.5% (active).
In the case of `COCCn1c(C)cc(C2=NNC(=Nc3ccccc3F)SC2)c1C`, the inhibition is reported as 61.6% (active).
For `CCc1c(C)sc(NC(=O)c2cc(-c3ccc(O)cc3)on2)c1C#N`, the inhibition was 50.7% (active).
With `Nc1ccc2c(c1)N=[N+]([O-])c1cc(N)ccc1C2` the inhibition was 4.2% (inactive).
With `O=C(c1cnccn1)N1CCc2c([nH]c3ccccc23)C1c1cccc(Cl)c1` (stereo unspecified) the inhibition was -198% (inactive).
With `CCCc1cc(=O)oc2c3c(c(Cl)cc12)OCN(CCCO)C3` the inhibition was -64.8% (inactive).
In the case of `CCSc1nc(-c2ccccc2)c(C#N)c(=O)[nH]1`, the inhibition is reported as 20% (inactive).
For `COC(=O)C1=C(C)N(CCc2ccc(OC)cc2)C(=O)C1`, the inhibition was -0.9% (inactive).
In the case of `CC1(C)N=C(N)N=C(N)N1c1ccc(Oc2ccc(Cl)cc2)c(Cl)c1`, the inhibition is reported as 58.7% (active).
With `CCC(CNc1cc(OC)cc2cccnc12)NC1CCCCC1` (stereo unspecified) the inhibition was 74.6% (active).
With `O=S(=O)(NCc1ccccn1)c1cc(Cl)ccc1Cl` the inhibition was -6% (inactive).
With `Cc1c(C#N)sc2nc(-c3ccccc3)nc(N3CCCC3)c12` the inhibition was -1.5% (inactive).
For `CCCNC(=O)CCCN1C(=O)c2ccccc2Sc2ncccc21`, the inhibition was 7.1% (inactive).
In the case of `CCOc1cc(/C=C2\SC(=O)N(CC(=O)Nc3ccccc3F)C2=O)cc([N+](=O)[O-])c1O`, the inhibition is reported as 55.8% (active).
In the case of `C=CCNC(=S)NNC(=O)COc1ccc2cc(Br)ccc2c1`, the inhibition is reported as -39.9% (inactive).
With `Cc1ccc(Sc2ccc(NC(=O)CCl)cc2)cc1C` the inhibition was 0.9% (inactive).
With `N/C(CC(=O)Nc1cccc(C(F)(F)F)c1)=N/O` the inhibition was 5.4% (inactive).
For `CC(=O)c1cn(CC(=O)Nc2ccccc2F)c2ccccc12`, the inhibition was 30.8% (inactive).
In the case of `Cc1cccc2sc(NC(=O)CSc3nnnn3C)nc12`, the inhibition is reported as -7% (inactive).
With `CC1=NNC(=O)C1C(c1ccccc1)C1C(=O)NN=C1C` (stereo unspecified) the inhibition was 20.3% (inactive).
With `COc1ccc(/C=C2\CCC/C(=C\c3ccc(OC)c(OC)c3OC)C2=O)c(OC)c1OC` the inhibition was -10.3% (inactive).
For `Cc1cccc(C(=O)Nc2nnc(S(=O)(=O)N3CCC(C)CC3)s2)c1`, the inhibition was -3.6% (inactive).
For `Cc1ccc(Oc2nc3ccccn3c(=O)c2/C=C(\C#N)C(=O)NC2CCS(=O)(=O)C2)c(C)c1` (stereo unspecified), the inhibition was 0.4% (inactive).
For `O=C1NN=C(c2ccccc2)CC1c1c[nH]c2ccccc12` (stereo unspecified), the inhibition was -14% (inactive).
With `O=C(CCCn1c(=S)[nH]c2cc3c(cc2c1=O)OCO3)N1CCN(c2ccccc2)CC1` the inhibition was 12.2% (inactive).
In the case of `Cc1nc(SCC(=O)N2CCCc3ccccc32)c2oc3ccccc3c2n1`, the inhibition is reported as -6.5% (inactive).
With `N=C(N)SCc1cn(-c2ccccc2)nc1-c1ccc(Br)cc1` the inhibition was 8.8% (inactive).
In the case of `Cc1onc(-c2ccccc2)c1NC(=O)N(CCC(=O)O)Cc1ccccc1`, the inhibition is reported as 15.3% (inactive).
For `CN1C(=O)/C(=C/c2ccc(OCc3ccc(C(=O)O)cc3)c(Cl)c2)NC1=S`, the inhibition was 33.9% (inactive).
With `COc1ccc(O)c(-c2[nH]ncc2C(=O)c2ccccc2C)c1` the inhibition was 5.8% (inactive).
In the case of `Cc1nc(N2CCN(S(=O)(=O)c3ccc(Br)cc3)CC2)c2c(C)c(C)sc2n1`, the inhibition is reported as 45% (inactive).
With `COc1ccc(Nc2cc(Nc3ccc(OC)cc3)ncn2)cc1` the inhibition was -19.7% (inactive).
For `CCOC(=O)N1CCC(NC(=O)c2ccc3c(c2)N(C)CCS3)CC1`, the inhibition was 4.6% (inactive).
For `COc1ccc(/C(C)=N/NC(=O)c2nnn(-c3nonc3N)c2-c2ccccc2)cc1`, the inhibition was 6.5% (inactive).
For `COc1ccc(/C(N)=N/OC(=O)Cc2ccccc2[N+](=O)[O-])cc1`, the inhibition was -2.6% (inactive).
With `CC1Sc2ccc(S(=O)(=O)N3CCC(C(=O)Nc4cccc(Cl)c4)CC3)cc2NC1=O` (stereo unspecified) the inhibition was 14.4% (inactive).
In the case of `CCOC(=O)C1CCN(c2ncnc3c2cnn3-c2ccccc2)CC1`, the inhibition is reported as 1.8% (inactive).
With `Cc1nc(N2CCN(C(=O)CCC(=O)O)CC2)c2c(C)c(C)sc2n1` the inhibition was 13.1% (inactive).
For `O=C(CC(Nc1ccc(Cl)cc1)C(=O)O)c1ccccc1` (stereo unspecified), the inhibition was 20.4% (inactive).
For `Clc1cccc(Cl)c1C[n+]1ccc2ccccc2c1`, the inhibition was 18.8% (inactive).
For `O=[N+]([O-])c1ccc(Nc2ccccc2O)c2nonc12`, the inhibition was 16% (inactive).
With `COc1ccc(C(=O)CSc2cc(C)nc3nc(C)nn23)cc1OC` the inhibition was 14% (inactive).
With `Cc1ccc(C(=O)OCC(=O)c2cc(C)n(CC3CCCO3)c2C)cc1` (stereo unspecified) the inhibition was 18.2% (inactive).
With `Cc1nnsc1C(=O)NC1CCCc2c1cnn2-c1ccccc1F` (stereo unspecified) the inhibition was 51.1% (active).
For `O=C(CN1CCN(C(c2ccccc2)c2ccccc2)CC1)Nc1ccc(N2CCOCC2)cc1`, the inhibition was 6.9% (inactive).
With `CC(=O)Nc1ccc(S(=O)(=O)Nc2nc3ccccc3nc2N2CCCC2)cc1` the inhibition was -6% (inactive).
With `c1cc2c(cc1C1=NNC(=NC3CC3)SC1)OCCO2` the inhibition was 85.7% (active).
For `COc1ccc(CNC2CCSc3ccccc32)cc1OC` (stereo unspecified), the inhibition was 23.3% (inactive).
For `COc1ccc(-c2ncccc2O)cc1`, the inhibition was -2.7% (inactive).
With `O=c1c(Cl)c(N2CCCCC2)cnn1-c1nc2ccccc2[nH]1` the inhibition was -7.2% (inactive).
With `O=C(COC(=O)/C(=C/c1cccs1)c1cccs1)NC(c1ccccc1)c1ccccc1` the inhibition was -12.9% (inactive).
In the case of `O=C(O)CNC(=S)N(Cc1ccccc1)Cc1ccccc1F`, the inhibition is reported as 16.1% (inactive).
For `O=C1CCCN1CCCNS(=O)(=O)c1ccc(Br)cc1`, the inhibition was 6.2% (inactive).
For `COC(=O)C1=C(C)NC(C)=C(C(=O)OC)C1c1ccccn1`, the inhibition was 2.3% (inactive).
For `Cc1nn(-c2ccccc2)c(Cl)c1/C=N/NC(=O)OC(C)(C)C`, the inhibition was -73.9% (inactive).
In the case of `CCCCn1c(SCC(=O)c2ccccc2)nc2ccsc2c1=O`, the inhibition is reported as 13.3% (inactive).
For `COC(=O)c1ccc(C(=O)NC(=S)Nc2nc3c(s2)CCCC3)cc1`, the inhibition was 5.1% (inactive).
In the case of `CC(=O)Oc1cccc(NC(=O)c2ccc3c(c2)C(=O)N(CC(C)C)C3=O)c1`, the inhibition is reported as -7.8% (inactive).
With `CC(NC(=O)CSc1nc2ccccc2n1CCC#N)c1ccc(F)cc1` (stereo unspecified) the inhibition was 19.2% (inactive).
With `CCCCCN1C=CC(=C2C(=O)c3ccccc3C2=O)C=C1` the inhibition was 73.5% (active).
With `C=CCN(c1ccc(C(=O)Nc2ccc(NC(C)=O)cc2)cc1)S(C)(=O)=O` the inhibition was 15.2% (inactive).
For `O=C(NCC(=O)N1CCN(c2ccccc2)CC1)c1ccccc1`, the inhibition was -11.2% (inactive).
In the case of `Cc1cc(/C=c2\sc3nc4ccccc4n3c2=O)c(C)n1-c1ccc(C(=O)O)cc1`, the inhibition is reported as -0.4% (inactive).
For `COc1cccc(-c2nnc3sc(C4CCCCC4)nn23)c1`, the inhibition was 55.3% (active).
With `COc1cc(NC(=O)c2cccs2)c(C(=O)OCC(=O)c2cc(C)n(-c3ccc(F)cc3)c2C)cc1OC` the inhibition was 9.1% (inactive).
In the case of `COc1ccc(S(=O)(=O)N2CCN(C3CCCC(C)C3)CC2)cc1` (stereo unspecified), the inhibition is reported as -12.3% (inactive).
For `Clc1ccc(-c2nc3n(n2)Cc2ccccc2-3)cc1`, the inhibition was -152% (inactive).
For `CNC(=O)C(=O)NCC1OCCN1S(=O)(=O)c1ccc(OC)c(OC)c1` (stereo unspecified), the inhibition was -11.3% (inactive).
In the case of `Cc1nc(N2CCN(c3ccccn3)CC2)c2c(C)c(C(=O)Nc3ccc(Cl)cc3)sc2n1`, the inhibition is reported as 15.9% (inactive).
With `O=C(CSc1nncc(=O)[nH]1)Nc1cccc([N+](=O)[O-])c1` the inhibition was 67.8% (active).
In the case of `Cc1noc(C)c1C(=O)N1CCC2(CC1)Oc1ccc(F)cc1C(=O)C21CC(c2ccc(Cl)cc2)=NO1` (stereo unspecified), the inhibition is reported as 13% (inactive).
For `Cc1ccc(-c2nc3n(n2)Cc2ccccc2-3)cc1`, the inhibition was -79.2% (inactive).
In the case of `Oc1ccc(Br)cc1CNc1nccs1`, the inhibition is reported as -5.1% (inactive).
For `CC(C)(C#N)NC(=O)C(=O)c1c(-c2ccccc2)cc2ccccn12`, the inhibition was 5% (inactive).
For `CC(C)=C(NC(=O)c1ccccc1)C(=O)NCc1ccccc1`, the inhibition was -7% (inactive).
In the case of `CN1/C(=C\C=C(/C#N)C(=O)Nc2ccccc2F)C(C)(C)c2ccccc21`, the inhibition is reported as 23.2% (inactive).
In the case of `Cn1c(=O)c2c(-c3ccc(OC(F)F)cc3)cc(-c3ccccc3)nc2n(C)c1=O`, the inhibition is reported as -4.7% (inactive).
In the case of `O=C(CCCn1c(=S)[nH]c2cc3c(cc2c1=O)OCO3)N1CCN(c2ccc(F)cc2)CC1`, the inhibition is reported as 27.2% (inactive).
